# Assay results from PubChem BioAssay AID1259312 (Keith Lab, Institute of Cancer Science, University of …, 2017).
# In all, about 4,500 compounds went through this assay and about 200 (4.4%) were called active. Only a selection was taken, and actives are over-represented in it overall. Values without a mark were called inactive.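 Rule for the calls: active = cell survival measured by absorbance rises more than 2.5-fold over infected cells without compound; inactive = the rest.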
# Assay: survival after telomere uncapping, modulators, primary screen, cell-based (AID 1259312);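 note: virus expresses mutant telomerase RNA that uncaps telomeres and kills cells; compound added 2 days after infection so exposure lasts 3 days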
# Details: HCT116 + Ad-hTR-mut, MTT, 5 d; at 10 µM, stronger effect = higher value
row,SMILES,fold change
1,O=c1[nH]c2ccc(N=Cc3ccc4c(c3)OCO4)cc2[nH]1,2.71 (active)
2,O=S(=O)(Nc1ccc(Cl)cn1)c1ccc(Br)cc1,-1.1
3,O=C1Nc2ccccc2C1=Nc1ccc(SC(F)F)cc1,active
4,Fc1ccc(-c2csc(N3CCN(CCCN4c5ccccc5Sc5ccc(C(F)(F)F)cc54)CC3)n2)cc1,1.16
5,O=S(=O)(Nc1ccncc1)c1ccc(Cl)cc1,-1.23
6,COC1OC(C)C(OCc2ccccc2)C(O)C1O (stereo unspecified),1.93
7,O=[N+]([O-])c1ccc(O)c(N=Cc2cc(Br)cc([N+](=O)[O-])c2O)c1,inactive
8,O=[N+]([O-])c1ccccc1NC1CCCCC1,1.67
9,Cn1c(-c2ccccc2)c(NC(=O)c2ccccc2Cl)c(=O)n1C,-1.22
10,O=[N+]([O-])c1ccc(S(=O)(=O)N2CCOCC2)cc1,2.47
11,Nc1nc(C=C(Cl)Cl)cs1,1.63
12,Cc1cc(C)cc(OCC(=O)N=Nc2c(O)[nH]c3ccccc23)c1,inactive
13,C=C(C)n1c(=O)[nH]c2ccccc21,1.29
14,CC(=O)NS(=O)(=O)c1ccc(N)cc1,-1.73
15,O=c1[nH]c(=O)n([C@@H]2O[C@H](CO)[C@@H](O)[C@H]2O)cc1Br,-3.23
16,O=c1c2ccccc2c2nc3c(c(-c4ccccc4)c12)c(=O)c1ccccc13,-1.07
17,O=C(Nc1ccc(I)cc1)C1CC(=O)N(C2CCCCC2)C1 (stereo unspecified),2.18
18,Cc1[nH][nH]c(=O)c1C1(C(C#N)C#N)C2CC3CC(C2)CC1C3 (stereo unspecified),2.9 (active)
19,CC12CC3CC(C)(C1)CC(CC(=O)N1CCN(S(C)(=O)=O)CC1)(C3)C2,1.25
20,COc1ccc(OC)c(N=Cc2cc(Cl)cc(Cl)c2O)c1,inactive
21,O=[N+]([O-])c1ccc(N2CCCC2)cc1Sc1cccc2cccnc12,1.11
22,O=[N+]([O-])c1ccc(N2CCN(S(=O)(=O)c3ccc4ccccc4c3)CC2)c2ncccc12,-1.06

row,SMILES,fold change
1,Cc1ccc(C)n1-c1sc2c(c1C(=O)O)CCCC2,-1.1
2,COC(=O)Nc1ncc(CN2CCOCC2)s1,-2.39
3,CN(C)S(=O)(=O)Nc1cccc([N+](=O)[O-])c1,1.12
4,O=[N+]([O-])c1ccc(NCCO)c([N+](=O)[O-])c1,1.74
5,Clc1cccc(Cl)c1-c1noc(CSc2nc3ccccc3s2)n1,-1.38
6,COc1ccc(-c2nc3sc(-c4ccc(OC)c(OC)c4)nc3s2)cc1OC,-4.78
7,O=C1c2ccc([N+](=O)[O-])cc2C(=O)N1CNc1ccc2c(c1)oc1ccccc12,2.96 (active)
8,Cc1nc(N=C(N)N)nc2ccccc12,3.38 (active)
9,Cc1cccc(-c2cc(=O)c3cc(Br)ccc3o2)c1,1.11
10,CCCCNC(=O)Cn1cc([N+](=O)[O-])cn1,-2.9
11,Cc1[nH]nc2c1C1(CCSCC1)C(C#N)=C(N)O2,-1.42
12,Cn1cccc1/C=C1/C(=O)ON=C1c1ccccc1,-2.3
13,O=C(CCl)N1CCc2ccccc21,3.82 (active)
14,N#CC(C#N)C(c1ccsc1)c1c(-c2ccccc2)[nH][nH]c1=O (stereo unspecified),3.37 (active)
15,N#CC1(C#N)C(c2ccc(O)cc2)C(C(=O)c2ccccc2)N2c3ccccc3C=CC21 (stereo unspecified),1.02
16,C/C(=N/Nc1ccc([N+](=O)[O-])cc1)c1ccc(/C(CCl)=N/Nc2ccc([N+](=O)[O-])cc2)s1,-1.04
17,Clc1[nH]nc2ccccc12,1.09
18,N#CC1=C(N)OC2=C(C(=O)CCC2)C12C(=O)Nc1ccccc12 (stereo unspecified),2.26
19,CCCOC(=O)C1=C(C)NC2=C(C(=O)CC(C)(C)C2)C1c1ccc(C)o1 (stereo unspecified),-1.43
20,c1ccc2cc(NCSCc3nc4ccccc4c4ccccc34)ccc2c1,-1.54
21,NS(=O)(=O)c1cc(C(=O)O)c(Cl)cc1Cl,-1.78
22,C=CCN(CC=C)C(=O)C1c2ccccc2Oc2ccccc21,-1.36

row,SMILES,fold change
1,NC(=O)c1c(NC(=O)CCC(=O)O)sc2c1CCCC2,-1.38
2,O=S(=O)(c1ccc2c(c1)OCCO2)N1CCCCC1,-1.44
3,O=[N+]([O-])c1ccc(SCCO)c2ncccc12,1.52
4,Cc1[nH]nc2c1C1(C(=O)Nc3ccccc31)C(C#N)=C(N)O2 (stereo unspecified),5.1 (active)
5,O=c1cc(-c2ccc(O)cc2)oc2c(O)c(O)ccc12,1.16
6,O=[N+]([O-])c1ccc(Cl)cc1N1CCOCC1,1.51
7,COC(=O)c1cc2cc(Br)ccc2o1,-2.17
8,O=[N+]([O-])c1ccc(OC2OC(CO)C(O)C(O)C2O)cc1 (stereo unspecified),1.11
9,O=c1[nH]c2nonc2[nH]c1=O,inactive
10,CCOC(=O)c1sc(N)nc1C,1.75
11,Clc1ccc(-c2nnc(SCc3nc(-c4ccccc4)no3)o2)cc1,-1.07
12,O=C1c2ccccc2NC2(C(=O)Nc3ccccc32)N1c1ccc2c(c1)oc1ccccc12 (stereo unspecified),1.13
13,O=C(NC1CCCCCC1)C1CC1,-2.47
14,Nc1ccc(S(=O)(=O)Nc2ccccc2)cc1,-1.09
15,Cc1ccc(C)c(-c2c(C#N)c(N)nc3c2CCCCC3)c1,-1.2
16,S=c1[nH]nc(Cc2n[nH]c(=S)n2Cc2ccccc2)n1Cc1ccccc1,4.65 (active)
17,CC12C=CC(=O)C=C1CCC1C3CC(O)C(O)(C(=O)CO)C3(C)CC(O)C12F (stereo unspecified),1.13
18,CC1=C(C(=O)OCC2CCCO2)C(c2ccc(C)o2)C2=C(CCCC2=O)N1 (stereo unspecified),1.18
19,CCCCOc1ccc(C2C(C#N)=C(N)Nc3oc(OC)nc32)cc1CCC (stereo unspecified),-1.87
20,Cc1ccc2c(c1)-c1c(ssc1=S)C(C)(C)N2,2.39
21,N#CC1=C(N)Oc2[nH]c(=O)[nH]c(=O)c2C1c1cccnc1 (stereo unspecified),1.23
22,CCNC(=S)Nc1ccc(Br)cc1,-2.77

row,SMILES,fold change
1,CN1CCC2(CC1)C(C#N)=C(N)Oc1n[nH]c(-c3ccccc3)c12,3.65 (active)
2,NC(=O)c1cc2ccccc2o1,2.76 (active)
3,ClC(Cl)(Cl)C(c1ccc(Br)cc1)c1ccc(Br)cc1,3.49 (active)
4,Nc1nc(SCC(=O)Nc2ccc(Br)cc2)sc1C(=O)Nc1nccs1,-1.48
5,O=c1[nH]cnc2sc3c(c12)CCCC3,1.23
6,CS(=O)(=O)N1CCc2ccccc2C1,-1.26
7,O=c1[nH]c2ccccc2[nH]c1=O,5 (active)
8,S=c1[nH]nc(Cc2ccccc2)n1Cc1ccccc1,1.06
9,CCOC(=O)Cc1csc(N)n1,1.75
10,CC(C)(C)[Si](C)(C)N1C(=O)C[C@H]1C(=O)O,1.19
11,O=C(O)c1ccn[nH]1,3.42 (active)
12,Cc1cc(-c2ccco2)c(C#N)c(SCC(=O)C(F)(F)F)n1,1.03
13,Clc1ccc(-c2nnc(SCc3ccccc3)o2)c(Cl)c1,2.08
14,N#CC1=C(N)OC2=C(C(=O)CCC2)C1c1cc(F)ccc1F (stereo unspecified),2.83 (active)
15,CCOC(=O)/C(=C\C1=CC=C([N+](=O)[O-])C1)NC(=O)c1cccc(C)c1,2
16,COc1ccc(-c2coc3ccc(OC4OC(COC(C)=O)C(OC(C)=O)C(OC(C)=O)C4OC(C)=O)c(OC(C)=O)c3c2=O)cc1 (stereo unspecified),-1.42
17,[O-][n+]1onc(N=Nc2no[n+]([O-])c2-c2ccccc2)c1-c1ccccc1,2.99 (active)
18,c1ccc2c(Cc3ccncc3)c3ccccc3nc2c1,-1.25
19,N#CC1=C(N)C(C#N)=c2s/c(=C/c3ccc(Cl)cc3Cl)c(=O)n2C1c1ccc(Cl)cc1Cl (stereo unspecified),-1.24
20,O=C(CCCc1c[nH]c2ccccc12)NCCSc1ccccc1,-1.53
